PubChem BioAssay (NCATS)
Results filed as inconclusive are left out. Calls of active or inactive are those of the source. Calls come from the whole dose curve; as a rule, active = well fitted inhibition curve with a large enough effect; inconclusive = small, poorly fitted or top-dose-only effect, or effect the other way; inactive = flat fitted curve, though single readings scatter.

biological target: ATP-dependent 6-phosphofructokinase (Trypanosoma brucei brucei) (UniProt O15648); assay: qHTS Assay to Find Inhibitors of T. brucei phosphofructokinase: hit validation (AID 492961);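 note: luminescence reports ADP formed as PFK phosphorylates fructose-6-phosphate with ATP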; conditions: T. brucei PFK, ADP-Glo luminescence; series mostly up to 51.4 µM; activity change, negative = inhibition: at the top concentration
Text: NIH Molecular Libraries Probe Production Network [MLPCN] NIH Chemical Genomics Center [NCGC] Grant: 1 R03 MH092153-01 PI Name: Malcolm Walkinshaw, University of Edinburgh NCGC Assay Overview: Various species of the protozoan family Trypanosomatidae are responsible for a range of serious human diseases in tropical and subtropical areas of the world. […] Many of the disorders caused by trypanosomatids are fatal if left untreated, but most currently used drugs are inefficient and toxic. […] Oxidative metabolism involving the mitochondrial tricarboxylic acid cycle and oxidative phosphorylation are repressed in these parasites, and recent RNA interference (RNAi) experiments have shown that even partial depletion of certain individual glycolytic enzymes can lead to the death of cultured parasites. One such glycolytic enzyme, phosphofructokinase (PFK), catalyzes the formation of fructose-1,6-bisphosphate (F1,6BP) and ADP from fructose-6-phosphate (F6P) and ATP, and in many metabolic circumstances makes an important contribution to the control of flux through the glycolytic pathway. As a specific glycolytic target, PFK is particularly attractive as it catalyzes the first irreversible step in glycolysis, and structural and kinetic studies have shown very substantial and essential differences from corresponding host enzymes, allowing for the discovery of parasite-selective inhibitors. The goal of this screen is to find small-molecule inhibitors of T. brucei PFK using a biochemical assay that measures PFK activity as a function of ADP production. A luminescence-based assay for T. brucei PFK activity has been developed which uses luciferase to detect production of ADP. Traditional luciferase-based nucleotide detection reagents rely on ATP production as a direct substrate for the luciferase reaction; however, PFK catalyzes the transfer of a phosphate from ATP to F6P, resulting in the net depletion of ATP. To directly measure the ADP product of the PFK reaction, we used the ADP-Glo detection kit (Promega), which utilizes two separate reactions to 1) deplete all remaining uncatalyzed ATP and 2) convert all remaining ADP to ATP, which is then detected through a traditional luciferase-coupled reaction. Compounds were screened as a concentration-titration series that ranged from 57 uM to 0.7 nM.
NCGC Assay Protocol Summary: Substrate buffer was dispensed into white, solid 1536-well plates at 3uL/well in 0.1M triethanolamine (TEA) buffer, pH 8.0, containing final concentrations of 5 mM MgCl2, 0.01% Tween20, 0.5 mM fructose-6-phosphate (F6P) and 0.1mM ATP. Then, 23 nL of compounds or DMSO were delivered to each well using a pin tool. One uL T. brucei PFK (0.1M TEA, 0.01% Tween20, 0.1% bovine serum albumin (BSA) and 1.25nM PFK, final concentrations) was then dispensed, and plates were incubated at room temperature for 45 min. The luminescent detection reagent, ADP-Glo (Promega), was then added in two steps: the first reagent, ADP-Glo (which converts remaining uncatalyzed ATP), was added at 2.5uL/well and incubated for ten minutes at room temperature, and the second component, Kinase Detection reagent (which converts ADP to ATP as a substrate for luciferase-based luminescence), was added immediately after at 5uL/well, followed by one final ten minute room temperature incubation. The plates were measured on a ViewLux plate reader for luminescent signal using a clear filter with a one second exposure. The %Activity was determined from the corrected luminescence values. As no specific T. brucei PFK inhibitors have been identified in the literature, 1x (1.25nM) and 0x PFK enzyme controls (untreated) were included to normalize %Activity of identified inhibitors; 0x enzyme values corresponded to 100%Activity (full inhibition), while 1x PFK enzyme values were used to normalize 0%Activity (no inhibition). Concentration-response curves were fitted to the signals arising from the resulting luminescence. […]

ATP-dependent 6-phosphofructokinase (Trypanosoma brucei brucei), sequence (O15648 whole entry, looked up): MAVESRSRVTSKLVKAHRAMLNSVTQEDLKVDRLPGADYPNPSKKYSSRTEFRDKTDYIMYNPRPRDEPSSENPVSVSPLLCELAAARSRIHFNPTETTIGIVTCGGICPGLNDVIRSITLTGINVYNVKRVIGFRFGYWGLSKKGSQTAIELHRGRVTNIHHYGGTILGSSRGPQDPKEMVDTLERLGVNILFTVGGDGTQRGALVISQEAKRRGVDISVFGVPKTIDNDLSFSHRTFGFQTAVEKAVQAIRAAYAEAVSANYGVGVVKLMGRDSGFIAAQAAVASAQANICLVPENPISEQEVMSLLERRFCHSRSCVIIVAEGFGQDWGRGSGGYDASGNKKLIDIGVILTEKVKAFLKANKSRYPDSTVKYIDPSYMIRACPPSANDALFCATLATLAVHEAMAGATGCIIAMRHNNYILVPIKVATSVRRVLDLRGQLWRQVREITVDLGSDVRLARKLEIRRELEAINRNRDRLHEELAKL

SMILES | activity change, negative = inhibition
Clc1ccc(COC(Cn2ccnc2)c2ccc(Cl)cc2Cl)c(Cl)c1 (centres undefined) | -6.9% [at 24.3 µM] (inactive)
CS(=O)(=O)c1ccc(C2=C(c3ccccc3)C(=O)OC2)cc1 | 4% (inactive)
NS(=O)(=O)c1cc(Cl)c(Cl)c(S(N)(=O)=O)c1 | -2.48% [at 24.3 µM] (inactive)
CC(C)CN(C[C@@H](O)[C@H](Cc1ccccc1)NC(=O)O[C@H]1CO[C@H]2OCC[C@H]21)S(=O)(=O)c1ccc(N)cc1 | -2.67% (inactive)
O=C1C(CCC(O)c2ccc(F)cc2)C(c2ccc(O)cc2)N1c1ccc(F)cc1 (centres undefined) | -0.787% (inactive)
COc1ccnc(CS(=O)c2nc3ccc(OC(F)F)cc3[nH]2)c1OC (centres undefined) | -18.3% (inactive)
O=C(O)c1nc(=O)[nH]c(=O)[nH]1 | -10.1% (inactive)
N#Cc1c(N(CC(=O)O)CC(=O)O)sc(C(=O)O)c1CC(=O)O | -8.15% (inactive)
NCC1CCC(C(=O)O)CC1 (centres undefined) | 6.55% [at 24.3 µM] (inactive)
COc1c(C)c2c(c(O)c1CC=C(C)CCC(=O)OCCN1CCOCC1)C(=O)OC2 | -7.03% (inactive)
COc1cc2c(cc1OC)CC(=O)N(CCCN(C)C[C@H]1Cc3cc(OC)c(OC)cc31)CC2 | 3.9% (inactive)
N#CC(c1ccc(Cl)cc1)c1c(Cl)cc(-n2ncc(=O)[nH]c2=O)cc1Cl (centres undefined) | 0% (inactive)
CN1CC(=O)N2C(Cc3c([nH]c4ccccc34)[C@H]2c2ccc3c(c2)OCO3)C1=O (some centres undefined) | -8.89% (inactive)
CN1CCN2c3ncccc3Cc3ccccc3C2C1 (centres undefined) | -6.51% (inactive)
